Activity calls are given as the source filed them. Unless noted, how the calls were made is not given here.

Experiment [1] is described as follows: HepG2 liver cancer cell viability effects, profiling panel, resazurin fluorescence, 24 h, PK04 Diversity Set (AID 1172). Further: test concentration not given here. The settings on record: higher = more signal. A general note: The colour change of resazurin is a common sign of viable cells or microbes.
Experiment [2] is described as follows: basal S. cerevisiae growth modulation, no modifier, primary screen, OD600, strain BY4716, 24 h, basal condition (AID 1173). The note with it: OD600, 24 h, higher = more signal, called active from +8 up or from −8 down.
The nature of experiment [3]: MM1S myeloma cell viability, profiling panel, resazurin fluorescence, basal, 24 h, PK04 Diversity Set (AID 1174).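 Further: MM1S multiple myeloma cell line; test concentration not given here.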 The settings on record: higher = more signal, called active from +8 up or from −8 down.
The target of experiment [4] is Dihydroorotate dehydrogenase (quinone), mitochondrial (Plasmodium falciparum (isolate 3D7)) (UniProt Q08210). The experiment in a line: PfDHODH enzyme inhibitors, primary screen, biochemical, C-terminal His tag, absorbance 600 nm (AID 1175).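 Further: recombinant parasite enzyme with a five histidine tag at its C terminus; test concentration not given here.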 The settings on record: DCIP absorbance 600 nm, higher = more signal, called active from +8 up or from −8 down.
Experiment [5] can be described thus: P. aeruginosa biofilm formation inhibitors, primary screen, strain PAO1, LB-PBS medium, absorbance 600 nm (AID 1176). Further: test concentration not given here. The note with it: P. aeruginosa PAO1 growth/biofilm, A600, 12 h; higher = more signal.
A short description of experiment [6]: S. cerevisiae RM11-1a growth modifiers, primary screen, strain RM11-1a, OD600, basal, 24 h (AID 1177).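 Further: cultures grown under basal conditions with no added stressor; test concentration not given here.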 The settings on record: OD600, 24 h, higher = more signal, called active from +8 up or from −8 down.
Experiment [7] in a line: E. coli acrAB mutant growth effects, primary screen, E. coli filamentation inducers, strain DRC39, OD650, 24 h (AID 1178).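 Further: growth measured as culture turbidity by optical density at 650 nm; test concentration not given here.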 The note with it: higher = more signal, called active from +8 up or from −8 down.
Experiment [8] can be described thus: E. coli acrAB mutant growth effects, primary screen, E. coli filamentation inducers, strain DRC39, OD650, 48 h (AID 1179).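 Further: screen aims at cell division blockers that make cells filament.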 The note with it: E. coli DRC39 delta-acrAB growth, higher = more signal, called active from +8 up or from −8 down.
A short description of experiment [9]: RPMI8226 myeloma cell viability, profiling panel, resazurin fluorescence, basal, 24 h, PK04 Diversity Set (AID 1180).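 Further: RPMI8826 multiple myeloma cell line at 5000 cells per well; test concentration not given here.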 The note with it: higher = more signal.
The target in experiment [10] is E3 ubiquitin-protein ligase XIAP (Homo sapiens) (UniProt P98170). The experiment in a line: XIAP binders, primary screen, biophysical, small-molecule microarray, fluorescence 635 nm (AID 1181).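 Further: score merges 667 nm emission and signal to noise over triplicate slides.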 The note with it: small-molecule microarray binding, higher = more signal.
E3 ubiquitin-protein ligase XIAP (Homo sapiens), sequence (P98170 whole entry, looked up): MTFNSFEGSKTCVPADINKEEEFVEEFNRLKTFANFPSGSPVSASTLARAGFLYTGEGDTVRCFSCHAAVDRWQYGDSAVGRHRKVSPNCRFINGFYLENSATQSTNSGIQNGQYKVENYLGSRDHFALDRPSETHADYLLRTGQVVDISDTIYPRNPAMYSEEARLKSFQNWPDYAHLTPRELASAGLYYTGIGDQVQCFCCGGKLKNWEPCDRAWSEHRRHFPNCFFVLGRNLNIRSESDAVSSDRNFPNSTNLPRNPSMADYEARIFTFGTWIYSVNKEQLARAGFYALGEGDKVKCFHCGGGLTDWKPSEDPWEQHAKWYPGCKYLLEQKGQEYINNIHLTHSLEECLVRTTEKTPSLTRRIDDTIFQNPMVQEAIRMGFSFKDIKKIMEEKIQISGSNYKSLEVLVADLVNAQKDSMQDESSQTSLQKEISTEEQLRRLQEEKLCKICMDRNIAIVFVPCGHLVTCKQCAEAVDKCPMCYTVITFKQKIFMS

Dihydroorotate dehydrogenase (quinone), mitochondrial (Plasmodium falciparum (isolate 3D7)), sequence (Q08210 whole entry, looked up): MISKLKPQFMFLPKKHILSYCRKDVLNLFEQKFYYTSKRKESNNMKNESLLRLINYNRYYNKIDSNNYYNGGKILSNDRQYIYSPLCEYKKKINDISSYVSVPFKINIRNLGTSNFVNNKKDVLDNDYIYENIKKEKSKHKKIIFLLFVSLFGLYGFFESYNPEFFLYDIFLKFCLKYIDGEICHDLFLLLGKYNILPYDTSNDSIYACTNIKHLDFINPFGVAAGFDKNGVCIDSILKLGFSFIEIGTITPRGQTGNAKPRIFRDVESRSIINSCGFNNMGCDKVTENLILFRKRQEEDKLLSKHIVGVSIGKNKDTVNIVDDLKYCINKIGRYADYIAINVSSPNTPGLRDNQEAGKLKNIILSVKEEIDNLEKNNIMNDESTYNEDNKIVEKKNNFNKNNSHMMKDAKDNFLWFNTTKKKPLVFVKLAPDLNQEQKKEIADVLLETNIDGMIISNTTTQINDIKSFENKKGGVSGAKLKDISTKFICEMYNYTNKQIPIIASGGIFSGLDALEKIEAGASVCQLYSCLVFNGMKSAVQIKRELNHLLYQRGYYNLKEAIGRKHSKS

Turning to `COCCCNC(=O)[C@@]1(Sc2ccc(C)cc2)CC(=O)N(Cc2ccccc2Cl)[C@@H]1c1ccc(CO)cc1`, the z-score in experiment [1] was 0.683; in [2] it was -0.209 (inactive); in experiment [3], 0.306 (inactive); in [5] it was 0.366 (inactive); in experiment [6] it was -0.964 (inactive); in experiment [7], 1.08 (inactive). The z-score is 0.709 (inactive) in [8] and 0.761 in experiment [9]. Moreover, the composite z-score in experiment [4] is -1.08 (inactive); in [10], 0.145.

`CC(=O)NCCCC[C@@H]1NC(=O)[C@H]2C[C@@H](C(=O)O)[C@@H](c3ccc(O)cc3)N2C1=O`: the z-score in experiment [1] is 0.273; in experiment [2] it was -1.35 (inactive); in experiment [3], -0.481 (inactive); in [5], 0.711 (inactive); in [6], 3.29 (inactive); in experiment [7], -1.91 (inactive). Besides, the results for the z-score in experiment [8] and in experiment [9] were -0.879 (inactive) and 0.002, respectively. Also, the figures for the composite z-score in [4] and in [10] were -0.24 (inactive) and 0.5, respectively.

For the compound `O=C1[C@H]2C=C(I)[C@H](C[C@@H]2OCCCCO)[C@@]12CO2`, the z-score is 0.187 in [1]; -1.19 (inactive) in [2]; -0.536 (inactive) in [3]; 0.13 (inactive) in [5]; -0.192 (inactive) in experiment [6]; -0.682 (inactive) in [7]. Besides, the figures for the z-score in experiment [8] and in experiment [9] were -0.405 (inactive) and -0.304, respectively. Besides, the figures for the composite z-score in experiment [4] and in [10] were -0.543 (inactive) and -0.0448, respectively.

On to `[N-]=[N+]=NCc1ccccc1[C@@H]1OC(c2ccc(OCCCO)cc2)=N[C@]1(CCS(=O)(=O)c1ccccc1)C(=O)N1CCOCC1`, for which the z-score in [1] was -0.0512; in experiment [2], -0.26 (inactive); in experiment [3] it was 0.543 (inactive); in [5] it was 0.19 (inactive); in experiment [6] it was 0.821 (inactive); in experiment [7], 2.84 (inactive). Further, the z-score in [8] is 0.753 (inactive); in [9], 1.05. For the same compound, the composite z-score in experiment [4] was -4.67 (inactive); in [10] it was 0.0512.

Turning to `COCC(=C=CC[C@H](O)c1cccc(OCCO)c1)CCO`, the z-score in experiment [1] is 0.72; in experiment [2] it was 0.161 (inactive); in [3] it was 0.491 (inactive); in experiment [5], 0.154 (inactive); in experiment [6] it was 0.896 (inactive); in experiment [7], 0.128 (inactive). Also, the z-score is 0.398 (inactive) in experiment [8] and 0.557 in experiment [9]. Besides, the composite z-score in experiment [4] was -0.326 (inactive); in experiment [10] it was 0.0153.

Take `COc1ccc([Si](C)(C)[C@@H]2[C@@H](CCO)O[C@]3(C(=O)N(Cc4cccc(N5CCOC5=O)c4)c4ccccc43)[C@H]2C)cc1`: the z-score in experiment [1] is -1.09; in experiment [2], 2.41 (inactive); in experiment [3], -3.35 (inactive); in experiment [5], 2.95 (inactive); in experiment [6], 6.05 (inactive); in [7], 1.4 (inactive). Also, the z-score in experiment [8] is 0.44 (inactive); in experiment [9], -2.78. Further, the values for the composite z-score in experiment [4] and in experiment [10] were -0.346 (inactive) and -0.0599, respectively.

For the compound `COCCCNC(=O)[C@@]1(Cc2ccccc2CN=[N+]=[N-])N=C(c2ccc(OCCCO)cc2)O[C@H]1c1ccccc1CN=[N+]=[N-]`, the z-score in [1] was 0.122; in experiment [2], -1.03 (inactive); in [3], -1.92 (inactive); in [5], 0.218 (inactive); in experiment [6], -0.016 (inactive); in experiment [7], 2.15 (inactive). Besides, the z-score in experiment [8] is 0.707 (inactive); in experiment [9], -4.14. Moreover, the composite z-score in experiment [4] was 1.06 (inactive); in experiment [10], 0.244.

As to `C=C[C@H](C)[C@@H](OC(=O)Nc1ccc(SC)cc1)c1ccc(O)c2ccccc12`, the z-score is -0.752 in experiment [1]; -18.2 (active) in experiment [2]; -3.78 (inactive) in experiment [3]; 0.908 (inactive) in experiment [5]; -5.28 (inactive) in experiment [6]; -0.33 (inactive) in experiment [7]. Moreover, the z-score in experiment [8] is -0.638 (inactive); in experiment [9], -3. The composite z-score in [4] is -1.84 (inactive); in [10], -0.258.

As for `COc1ccc([Si](C)(C)[C@@H]2[C@@H](CC(=O)N3CCC[C@H]3CO)O[C@]3(C(=O)N(Cc4cccc(I)c4)c4ccccc43)[C@H]2C)cc1`, the z-score in experiment [1] was -2.43; in [2], -0.91 (inactive); in [3], -3.49 (inactive); in experiment [5], 0.483 (inactive); in experiment [6], 1.07 (inactive); in experiment [7], -1 (inactive). Moreover, the z-score in [8] was -1.05 (inactive); in experiment [9], -4.92. For the same compound, the results for the composite z-score in experiment [4] and in experiment [10] were 0.447 (inactive) and 0.189, respectively.

Consider `O=C(O)C1N=C(c2ccc(OCCCO)cc2)N(c2ccccc2)O1` (stereo not given), for which the z-score is -0.0554 in experiment [1]; 0.0427 (inactive) in experiment [2]; -0.258 (inactive) in experiment [3]; -0.469 (inactive) in [5]; 0.0613 (inactive) in experiment [6]; -0.351 (inactive) in [7]. In addition, the z-score in experiment [8] was 0.46 (inactive); in experiment [9], -0.219. In addition, the composite z-score was -0.928 (inactive) in experiment [4] and -0.22 in experiment [10].

`COc1ccc([Si](C)(C)[C@H]2[C@H](CC(=O)N3CCC[C@H]3CO)O[C@@]3(C(=O)N(Cc4cccc(N5CCOC5=O)c4)c4ccccc43)[C@@H]2C)cc1`: the z-score in [1] was 0.22; in experiment [2], -0.338 (inactive); in experiment [3], -0.133 (inactive); in [5], -0.249 (inactive); in experiment [6] it was 0.177 (inactive); in experiment [7] it was 0.181 (inactive). The z-score was -0.109 (inactive) in experiment [8] and -0.699 in experiment [9]. In addition, the results for the composite z-score in [4] and in [10] were -3.32 (inactive) and -0.0839, respectively.

For the compound `C=C(C)[C@@H]1CC=C(C(O)C2C=CC3C(=O)NC(=O)C3N2Nc2ccc(Cl)cc2Cl)CC1` (stereo not given in full), the z-score in experiment [1] was -3.18; in experiment [2] it was -5.07 (inactive); in [3], -2.94 (inactive); in experiment [5] it was 0.875 (inactive); in experiment [6] it was 1.11 (inactive); in experiment [7], -0.761 (inactive). Further, the results for the z-score in experiment [8] and in experiment [9] were -1.29 (inactive) and -2.54, respectively. Also, the figures for the composite z-score in experiment [4] and in experiment [10] were 0.512 (inactive) and -0.0655, respectively.

Regarding `CO[C@H]1O[C@H](CO)[C@@H](OC(=O)Nc2cccc(F)c2)[C@H](OC(=O)Nc2ccccc2)[C@H]1OC(=O)Nc1ccccc1`, the z-score was -2.71 in experiment [1]; 0.311 (inactive) in experiment [2]; -4.75 (inactive) in experiment [3]; -0.261 (inactive) in [5]; 1.77 (inactive) in experiment [6]; 1.11 (inactive) in experiment [7]. The figures for the z-score in [8] and in experiment [9] were 0.194 (inactive) and -4.5, respectively. Besides, the composite z-score is -0.599 (inactive) in experiment [4] and 0.072 in experiment [10].

Consider `COc1cc(CO)cc(I)c1O[C@H]1C=C(C(=O)NCCO)C[C@@H](NC[C@@H]2CCCO2)[C@@H]1O`, for which the z-score in [1] is 0.773; in [2], -0.813 (inactive); in experiment [3] it was -0.292 (inactive); in experiment [5] it was 0.0694 (inactive); in experiment [6], 0.683 (inactive); in [7], 1.16 (inactive). The z-score in experiment [8] was 0.915 (inactive); in experiment [9] it was 0.577. For the same compound, the composite z-score is 0.459 (inactive) in [4] and -0.13 in experiment [10].

(Values after PubChem BioAssay.)
